From PubChem
Compounds with a hit are over-represented: about 3.2% of the library has one in this group of screens.
rCAG RNA binder – molecules binding r(CAG) RNA repeats; 370,000 tested, 1.3% active; r(CAG) RNA repeat, TO-PRO-1 dye displacement fluorescence; inhibition, % at 3 µM;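 active means inhibition above the plate cutoff, the mean of all test compounds on that plate plus 3 SD, cut at about 35% in these data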;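 further: higher means more dye released from RNA so lower well fluorescence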
MsrA act – bovine methionine sulfoxide reductase A activation; purified bovine MsrA, absorbance read-out; activation, % at 10.6 µM; 360,000 tested, 0.3% active; AID 602163; in the data active means activation above about 7.5%
DAGLB inh – blocks human DAGLB lipase activity. Q8NCG7. HEK293T DAGLB membrane lysate, EnzChek fluorogenic substrate. inhibition, % at 5.17 µM. 340,000 tested, 0.059% active; in the data active means inhibition above about 34%
MsrA inhibitor – inhibitors of bovine MsrA; 360,000 tested, 0.75% active; inhibition, % at 15.5 µM; purified bovine MsrA, absorbance read-out
NadD block – NadD (S. aureus) enzyme inhibition. purified NadD enzyme, colorimetric absorbance read-out. inhibition, % at 20 µM. 360,000 tested, 0.78% active; in the data active means inhibition above about 26%
Pemphigus Ab inh – human desmoglein-3 autoantibody binding inhibition; DSG3-coupled beads, scFv-anti-DSG3-GFP binding, flow cytometry; stronger effect = lower value; 310,000 tested, 0.48% active; binding (percent of control), % at 10 µM;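 active means binding more than 3 SD below its plate's average and above zero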;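 further: hits lower antibody fragment binding to DSG3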
MsrA conf – bovine MsrA inhibition, confirmed | inhibition, % at 15.5 µM | purified bovine MsrA, absorbance read-out | AID 651822 | 2,300 tested, 41% active | shares compounds with MsrA inhibitor;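 further: coupled to thioredoxin reductase with NADPH and selenocystamine and DMSO as substrate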
Each line names hits and unclear results; the compound was inactive in the other large screens (follow-up assays come after a bar, where shown). Unless noted, no stated cut-off is given here; in the data, active means inhibition above about 4.5%; inactive means the rest.

CCC(=O)OCOc1ccc(/C=C2/CCC(CN(C)C)C2=O)cc1 (stereo unspecified)	none
CN(C)CC(C)(C)CN=Cc1c(O)[nH]c2ccccc12	MsrA inhibitor 6.0 | MsrA conf inactive
COc1ccccc1/C=C/C=N/NC(=O)c1cccs1	MsrA inhibitor 5.8 | MsrA conf 6.7
CSc1nsc(/C=C/Nc2ccc(F)cc2F)c1C#N	none (no result: rCAG RNA binder, MsrA inhibitor)
OCCN(Cc1ccccn1)Cc1ccccn1	none (no result: rCAG RNA binder, DAGLB inh, MsrA inhibitor, Pemphigus Ab inh)
COc1ccc(-c2nn(-c3ccccc3)cc2/C=C2/SC(=S)N(CCC(=O)O)C2=O)c(C)c1	none
Cc1cc(N2CCN(Cc3ccccc3)CC2)n2nc(C)c(-c3ccccc3)c2n1	none
O=C(Nc1nccs1)c1ccc(-c2ccc(Cl)cc2)o1	none
COc1ccc(-n2c(SCC(=O)Nc3ccc(NC(C)=O)cc3)nc3ccccc3c2=O)cc1	none
CCOC(=O)c1csc(NC(=O)c2cc(=O)c3ccccc3o2)n1	MsrA inhibitor 4.7 | MsrA conf inactive
O=C(Nc1nnc(-c2cccs2)o1)c1cccc(F)c1	none
Cc1ccc(C(=O)C2CCN(CC(=O)N3CC(C)CC(C)C3)CC2)cc1 (stereo unspecified)	none (no result: MsrA act, DAGLB inh, MsrA inhibitor, NadD block, Pemphigus Ab inh)
COC(=O)c1c(C(=O)OC)c(-c2ccc(F)cc2)n2c1CSC2	MsrA inhibitor 5.6 | MsrA conf inactive
Cc1ccc(S(=O)(=O)N/N=C/c2cc(Br)ccc2O)cc1	MsrA inhibitor 4.9 | MsrA conf inactive
COc1ccc(-c2nnc(SCC(=O)NCc3ccco3)o2)cc1	none
Cc1cccc(N2C(S)=C(C#N)C(=O)NC2c2ccco2)c1 (stereo unspecified)	none
O=C(CSc1nnc(-c2ccccn2)n1Cc1ccco1)Nc1ccc(Oc2ccccc2)cc1	none (no result: MsrA act, DAGLB inh, MsrA inhibitor, NadD block, Pemphigus Ab inh)
CCN(c1ccccc1)c1nc2nonc2nc1NCCO	MsrA inhibitor 13 | MsrA conf 9.4
COc1ccc2cc(C(=O)N/N=C/c3cc(OC)c(OC)c(OC)c3)[nH]c2c1	MsrA inhibitor 5.8 | MsrA conf 6.4
Clc1ccccc1-c1ccc(/C=N/n2cnnc2)o1	MsrA inhibitor 5.7 | MsrA conf 5.5
CC1(C)S/C(=N/N=C/c2cccs2)NC1=O	MsrA inhibitor 4.7 | MsrA conf inactive
CC1(C(=O)NS(=O)(=O)c2ccc(Br)cc2)CCN1C(=O)Cc1cccs1 (stereo unspecified)	none (no result: DAGLB inh, Pemphigus Ab inh)
CC(=O)NC(NC(=S)Nc1ccc(S(N)(=O)=O)cc1)C(Cl)(Cl)Cl (stereo unspecified)	none
CCOc1cccc(=O)c2c(C)oc(C)c12	none
Fc1cccc(/C=N/Nc2nc3ccccc3[nH]2)c1	MsrA inhibitor 4.7 (no result: MsrA act, DAGLB inh, NadD block, Pemphigus Ab inh) | MsrA conf inactive
Cc1noc(NS(=O)(=O)c2ccc(NC(=O)C(C)(C)C)cc2)c1C	none
C[C@@H]1CN([C@H](C)CO)C(=O)c2cc(C3=CCCCC3)cnc2O[C@@H]1CN(C)Cc1ccccc1C(=O)O	none
Cc1ccc(C2CCC3(CCC(=O)N3CCOC(=O)Nc3ccc(F)cc3)CC2)cc1 (stereo unspecified)	none (no result: MsrA act, DAGLB inh, MsrA inhibitor, NadD block, Pemphigus Ab inh)
CC1(C)CC(=O)C(C=Nc2ccc(O)cc2)=C(O)C1	MsrA inhibitor 5.4 | MsrA conf inactive
Cc1c(C(=O)O)cccc1-c1ccc(/C=N/n2cnnc2)o1	MsrA inhibitor 6.5 | MsrA conf 4.7
COc1cc([N+](=O)[O-])ccc1NC(=O)Cc1ccc(C)cc1	none
CC1(C)C2CCC(CN=C(N)CSS(=O)(=O)O)C1C2 (stereo unspecified)	MsrA inhibitor 21 | MsrA conf 8.8
COC(=O)/C=C1/S/C(=N/NC(=O)c2ccccc2C)NC1=O	MsrA inhibitor 6.7 | MsrA conf inactive
CCOc1ccc(/C=N/N(C)c2ccccc2)cc1OC	none
CN/C=C1\C(=O)C(C)(C)Oc2ccc3ccc(=O)oc3c21	MsrA inhibitor 5.4 | MsrA conf inactive
Cc1cc(N=O)no1	none (no result: MsrA act, DAGLB inh, NadD block, Pemphigus Ab inh)
CC(C)C[C@H]1COc2cccc(F)c2S(=O)(=O)N1Cc1cn(Cc2ccc(Cl)cc2)nn1	none (no result: MsrA act, DAGLB inh, MsrA inhibitor, NadD block, Pemphigus Ab inh)
Cn1c(N)c(C#N)c(-c2ccccc2)c(C#N)c1=O	none (no result: DAGLB inh, Pemphigus Ab inh)
CCOc1ccc(N(C)S(=O)(=O)c2cc(-c3cc(C)no3)ccc2CC)cc1	MsrA inhibitor 14.8 (no result: Pemphigus Ab inh) | MsrA conf 15.3
O=C(N/N=C/c1cnc(N2CCOCC2)s1)c1ccccc1	MsrA inhibitor 5.2 | MsrA conf 5.1
O=C(NCc1ccco1)/C(=C/C=C/c1ccccc1)NC(=O)c1ccco1	MsrA inhibitor 4.9 | MsrA conf inactive
Cc1cc(C(=O)N/N=C/C=C/c2cccc([N+](=O)[O-])c2)n[nH]1	MsrA inhibitor 5.9 | MsrA conf inactive
CN(C)c1ccc(C(=O)OCC(=O)N2CCCC2)cc1	MsrA inhibitor 5.7 | MsrA conf inactive
Cc1cc2ncn(/N=C/c3ccc([N+](=O)[O-])s3)c2cc1C	none
CCOC(=O)/C(C#N)=C1/SC(CC)C(=O)N1c1ccc(C)cc1 (stereo unspecified)	none (no result: Pemphigus Ab inh)
Cn1cccc1C(=O)OCC(=O)Nc1sccc1C#N	none
COc1ccc2cc(-c3nc4ccccc4n3C)c(=O)oc2c1	MsrA inhibitor 4.9 | MsrA conf inactive
COc1ccc(/C=C(/C#N)C(=O)Nc2ccccc2C)cc1C(=O)O	MsrA inhibitor 5.6 | MsrA conf inactive
COc1ccccc1CC(NC(C)=O)C(=O)NC1CCN(c2nnnn2-c2ccccc2)CC1 (stereo unspecified)	none (no result: rCAG RNA binder, MsrA inhibitor)
CCOc1ccc(N(C)S(=O)(=O)c2cc(-c3cc(C)no3)ccc2C)cc1	MsrA inhibitor 11.9 | MsrA conf 11.2
CC(/C=C/c1ccc2c(c1)OCO2)=N/NC(=O)c1ccc(C)nc1	MsrA inhibitor 5.4 | MsrA conf 7.1
CCOC(=O)/C(C#N)=C1/C=CN(c2ccc(C)cc2)C=N1	MsrA inhibitor 6.6 | MsrA conf 5.2
CCC/C=C/c1ccc(CN2C(CC(C)C)C(=O)N(Cc3cn(CCOCOC)nn3)CCS2(=O)=O)cc1 (stereo unspecified)	none (no result: Pemphigus Ab inh)
COC(=O)[C@]12C[C@H](CC(=O)N3CCN(C(=O)c4ccco4)CC3)C(=O)N(Cc3cccc4ccccc34)C1=C[C@H](COCc1ccccc1)O[C@@H]2C	none (no result: MsrA act, DAGLB inh, MsrA inhibitor, NadD block, Pemphigus Ab inh)
O=c1oc2ccccc2c(NCc2ccccc2F)c1[N+](=O)[O-]	MsrA inhibitor 8.8 | MsrA conf 7.2
COC(=O)[C@]12C[C@H](CC(=O)NCc3cccc4ccccc34)C(=O)N(Cc3ccco3)C1=C[C@H](C(C)C)O[C@@H]2C1CC1	none (no result: MsrA act, DAGLB inh, MsrA inhibitor, NadD block, Pemphigus Ab inh)
O=S(=O)(NCc1ccc(Cl)cc1)c1ccc(Br)cc1C1CC[C@@H](O)C1 (stereo partly specified)	none (no result: MsrA act, DAGLB inh, NadD block, Pemphigus Ab inh)
CCCS(=O)(=O)NC(=O)C1(C)CCN(C(=O)c2ccc(F)c(Cl)c2)C1 (stereo unspecified)	none (no result: DAGLB inh, Pemphigus Ab inh)
Cc1nc2nc(-c3cccs3)[nH]c2cc1Br	MsrA inhibitor 7.0 | MsrA conf inactive
NC(=S)N/N=C/c1ccc(-c2cccc([N+](=O)[O-])c2)o1	MsrA inhibitor 5.1 | MsrA conf 7.6
CCc1cc2c(=O)c(-c3nc4ccccc4n3C)c(C)oc2c(CN2CCOCC2)c1O	MsrA inhibitor 5.0 | MsrA conf inactive
COC(=O)/C=C1\OCc2ccc(C)cc21	none (no result: MsrA act, DAGLB inh, NadD block, Pemphigus Ab inh)
NC(=S)N/N=C/c1cc([N+](=O)[O-])ccc1Cl	none
